Experimental data: PubChem BioAssay AID1159580 (chemical genetic matrix, 2015)
Where “and” joins values, the source holds several entries; their conditions need not be identical. Equal entries are not always repeated. In all, about 5,500 compounds went through this assay and about 2,000 (36%) were called active. Another 18% or so got no clear call; they are omitted. Cut-off read from the data, not from the text of the source: active = normalized growth mostly below about 0.91 (no sharp cut-off); inconclusive = no clear call, values can overlap the other calls; inactive = mostly above about 0.92. Some of the results follow.

Assay: chemical genetic growth profiling, strain panel (AID 1159580);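 note: tested at 20 µM; growth read once vehicle control cultures reached saturation at 30 °C; 1 = growth at the plate median or of vehicle wells; lower values mean less growth of the strain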
Settings: S. cerevisiae deletion strains, growth OD

Measured: normalized growth

CC12CCC(CC1)C(C)(C)O2
inactive: locus YAL013W, strain DEP1, stronger effect = lower value 1 | locus YAL021C, strain ccr4, stronger effect = lower value 0.963 | locus YAL026C, strain drs2, stronger effect = lower value 0.973 | locus YAL030W, strain snc1, stronger effect = lower value 0.998 | locus YBL061C, strain skt5, stronger effect = lower value 0.967 | locus YBR009C, strain hhf1, stronger effect = lower value 0.994 | locus YBR021W, strain FUR4, stronger effect = lower value 1.02 | locus YBR023C, strain chs3, stronger effect = lower value 0.974 | locus YBR171W, strain sec66, stronger effect = lower value 0.966 | locus YBR229C, strain ROT2, stronger effect = lower value 1 | locus YBR231C, strain swc5, stronger effect = lower value 1.02 | locus YBR279W, strain paf1, stronger effect = lower value 0.988 | locus YCL011C, strain gbp2, stronger effect = lower value 0.974 | locus YCL016C, strain dcc1, stronger effect = lower value 0.986 | locus YCL029C, strain bik1, stronger effect = lower value 1.01 | locus YCL061C, strain MRC1, stronger effect = lower value 0.968 | locus YCL069W, strain vba3, stronger effect = lower value 0.977 | locus YCR088W, strain abp1, stronger effect = lower value 0.985 | locus YDL005C, strain med2, stronger effect = lower value 0.975 | locus YDL035C, strain GPR1, stronger effect = lower value 0.999 | locus YDL040C, strain nat1, stronger effect = lower value 0.997 | locus YDL074C, strain BRE1, stronger effect = lower value 1.02 | locus YDL101C, strain DUN1, stronger effect = lower value 1 | locus YDL185W, strain tfp1, stronger effect = lower value 1.01 | locus YDL192W, strain arf1, stronger effect = lower value 1.02 | locus YDR001C, strain nth1, stronger effect = lower value 0.995 | locus YDR069C, strain doa4, stronger effect = lower value 0.966 | locus YDR101C, strain arx1, stronger effect = lower value 0.996 | locus YDR137W, strain rgp1, stronger effect = lower value 1.04 | locus YDR150W, strain NUM1, stronger effect = lower value 1 | locus YDR159W, strain sac3, stronger effect = lower value 1.01 | locus YDR162C, strain NBP2, stronger effect = lower value 0.978 | locus YDR195W, strain ref2 0.982 | locus YDR297W, strain sur2, stronger effect = lower value 0.985 | locus YDR318W, strain mcm21, stronger effect = lower value 1.02 | locus YDR334W, strain swr1, stronger effect = lower value 0.974 | locus YDR335W, strain msn5, stronger effect = lower value 0.985 | locus YDR388W, stronger effect = lower value 1.02 | locus YDR392W, strain spt3, stronger effect = lower value 0.935 | locus YDR502C, strain sam2, stronger effect = lower value 1.01 | locus YEL003W, strain gim4, stronger effect = lower value 0.989 | locus YEL037C, strain rad23, stronger effect = lower value 0.97 | locus YEL061C, strain CIN8 (second series), stronger effect = lower value 0.98 | locus YEL061C, strain CIN8, stronger effect = lower value 1 | locus YER015W, strain faa2, stronger effect = lower value 0.979 | locus YER016W, strain bim1, stronger effect = lower value 0.992 | locus YER110C, stronger effect = lower value 1.02 | locus YER111C, strain swi4, stronger effect = lower value 0.97 | locus YER155C, strain BEM2 (second series), stronger effect = lower value 0.977 | locus YER155C, strain BEM2, stronger effect = lower value 1.01 | locus YER167W, strain BCK2, stronger effect = lower value 1 | locus YFR010W, strain ubp6, stronger effect = lower value 0.967 | locus YGL078C, strain dbp3, stronger effect = lower value 1.03 | locus YGL086W, strain mad1, stronger effect = lower value 0.986 | locus YGL167C, strain pmr1, stronger effect = lower value 0.979 | locus YGL173C, strain kem1, stronger effect = lower value 0.971 | locus YGL227W, strain vid30, stronger effect = lower value 0.986 | locus YGL240W, strain doc1, stronger effect = lower value 0.997 | locus YGL248W, strain PDE1, stronger effect = lower value 1.01 | locus YGL253W, strain hxk2, stronger effect = lower value 0.963 | locus YGR078C, strain PAC10, stronger effect = lower value 1 | locus YGR135W, strain pre9, stronger effect = lower value 1.06 | locus YGR229C, strain SMI1, stronger effect = lower value 0.999 | locus YGR252W, strain gcn5, stronger effect = lower value 1.04 | locus YHR013C, strain ard1, stronger effect = lower value 0.967 | locus YHR027C, strain rpn1, stronger effect = lower value 0.984 | locus YHR030C, strain SLT2, stronger effect = lower value 1.01 and 0.978 | locus YHR079C, strain IRE1 (second series), stronger effect = lower value 1.01 | locus YHR079C, strain IRE1, stronger effect = lower value 0.993 | locus YHR094C, strain hxt1, stronger effect = lower value 1.02 | locus YHR129C, strain ARP1, stronger effect = lower value 1.01 | locus YHR142W, strain chs7, stronger effect = lower value 0.979 | locus YHR200W, strain rpn10, stronger effect = lower value 1.01 | locus YIL066C, strain RNR3, stronger effect = lower value 0.998 | locus YIL073C, strain SPO22, stronger effect = lower value 1 | locus YIL125W, strain kgd1, stronger effect = lower value 1.02 | locus YIR030C, strain dcg1, stronger effect = lower value 1.03 | locus YJL092W, strain hpr5, stronger effect = lower value 0.954 | locus YJL095W, strain BCK1 (second series), stronger effect = lower value 0.97 | locus YJL095W, strain BCK1, stronger effect = lower value 1.03 and 0.991 | locus YJL115W, strain asf1, stronger effect = lower value 0.982 | locus YJL129C, strain trk1, stronger effect = lower value 0.966 | locus YJL134W, strain LCB3, stronger effect = lower value 1 | locus YJL154C, strain vps35, stronger effect = lower value 0.984 | locus YJL164C, strain tpk1, stronger effect = lower value 0.988 | locus YJL166W, strain qcr8, stronger effect = lower value 0.996 | locus YJL168C, strain set2, stronger effect = lower value 1.04
